# Inconclusive results are not listed. Where a call stands in place of a potency, no number is given. Activity calls are given as the source filed them. Unless noted, calls follow the shape of the dose curve; as a rule, active = well fitted inhibition curve with a large enough effect; inconclusive = small, poorly fitted or top-dose-only effect; inactive = no such curve, though single readings can be large or run the other way.
# Experiment: qHTS profiling of the MIPE4 collection as inhibitors of Plasmodium falciparum (DD2) proliferation (Rep 2) (AID 743346; call rule not given here)
# Settings: P. falciparum Dd2 in erythrocytes, SYBR Green DNA, 72 h; at 28.5 µM unless noted
# Summary of the method: (§1)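 Parasite DNA was quantified by SYBR Green I fluorescence (ex 485, em 535 nm) after overnight lysis in saponin/Triton buffer at room temperature. Cultures at 0.3% parasitemia and 2.5% hematocrit were first exposed to compound for 72 h at 37 C; signals were normalised to artemisinin (0.29 uM) and vehicle wells.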
row,Structure (SMILES),"parasite growth, % of control (lower = inhibition)"
1,O=C(Nc1ccccc1Br)N[C@@H]1CCN(c2ccc(C(F)(F)F)cn2)C1,82.5%
2,O=C1c2c(O)cc(O)cc2O[C@H](c2cc(O)c(O)c(O)c2)[C@H]1O,78.7%
3,O=C(Nc1ccccc1-c1cn2c(CN3CCNCC3)csc2n1)c1cnc2ccccc2n1,12.5%
4,C[C@@H](O)[C@H]1C(=O)N2C(C(=O)O)=C(S[C@@H]3CN[C@H](C(=O)N(C)C)C3)[C@H](C)[C@H]12,118% [at 9.64 µM]
5,c1ccc2c(Cc3c[nH]c4ccccc34)c[nH]c2c1,22.5%
6,Cc1ccc(C(C)(O)c2nc3ccccc3s2)c(C)c1 (stereo not drawn),88.7%
7,O=c1cc(CN2CCOCC2)occ1OCCCCCSc1ccnc2cc(C(F)(F)F)ccc12,33.6%

# Experiment: qHTS profiling of the MIPE4 collection as inhibitors of Plasmodium falciparum (HB3) proliferation (AID 743347; call rule not given here)
# Settings: P. falciparum HB3 in erythrocytes, SYBR Green DNA, 72 h; at 28.5 µM unless noted
# Summary of the method: as §1
row,Structure (SMILES),"growth, % of control"
1,O=C(Nc1ccccc1Br)N[C@@H]1CCN(c2ccc(C(F)(F)F)cn2)C1,71.2%
2,O=C1c2c(O)cc(O)cc2O[C@H](c2cc(O)c(O)c(O)c2)[C@H]1O,102%
3,O=C(Nc1ccccc1-c1cn2c(CN3CCNCC3)csc2n1)c1cnc2ccccc2n1,3.22%
4,C[C@@H](O)[C@H]1C(=O)N2C(C(=O)O)=C(S[C@@H]3CN[C@H](C(=O)N(C)C)C3)[C@H](C)[C@H]12,61.4% [at 9.64 µM]
5,c1ccc2c(Cc3c[nH]c4ccccc34)c[nH]c2c1,23.8%
6,Cc1ccc(C(C)(O)c2nc3ccccc3s2)c(C)c1 (stereo not drawn),95.9%
7,O=c1cc(CN2CCOCC2)occ1OCCCCCSc1ccnc2cc(C(F)(F)F)ccc12,12.1%

# Experiment: High-throughput drug toxicity screening in the BPDCN cell line Cal-1 (AID 1224825; call rule not given here;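 also: cells exposed to compounds for 48 h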)
# Settings: Cal-1 BPDCN cell viability, qHTS; at 45.8 µM (top of the series) unless noted
# Summary of the method: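 Percent activity derived from CellTiter-Glo luminescence, scaling DMSO to 100% and 9.2 uM final bortezomib to 0%. BPDCN Cal-1 cells (500/well, RPMI plus 10% FBS) incubated with compounds 48 hours at 37C before reading.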
row,Structure (SMILES),viability (% of control)
1,O=C(Nc1ccccc1Br)N[C@@H]1CCN(c2ccc(C(F)(F)F)cn2)C1,101%
2,O=C1c2c(O)cc(O)cc2O[C@H](c2cc(O)c(O)c(O)c2)[C@H]1O,123%
3,O=C(Nc1ccccc1-c1cn2c(CN3CCNCC3)csc2n1)c1cnc2ccccc2n1,1.48%
4,c1ccc2c(Cc3c[nH]c4ccccc34)c[nH]c2c1,13.2%
5,Cc1ccc(C(C)(O)c2nc3ccccc3s2)c(C)c1 (stereo not drawn),6.97%
6,O=c1cc(CN2CCOCC2)occ1OCCCCCSc1ccnc2cc(C(F)(F)F)ccc12,75.4%

# Experiment: qHTS assay for measurement of the activity of small molecule inhibitors on Zika virus induced Caspase-3 activity in human iPSC derived neural progenitor cells (hNPCs) (AID 1224857); also: nearly all actives have a fitted effect of over 65% in size
# Settings: hNPCs ZIKV-induced caspase-3/7, Caspase-Glo luminescence, 6 h; series mostly up to 45.7 µM
# Summary of the method: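 Pretreat hNPCs with compound 1 h; infect ZIKV 2 FFU/cell; 6 h 37 C, 5% CO2; Caspase-Glo 3/7, 30 min RT; luminescence; normalize to no-virus and virus-only wells.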
row,Structure (SMILES),Potency
1,O=C(O)CCc1nc(-c2ccccc2)c(-c2ccccc2)o1,inactive
2,CCN(CC)CCNC(=O)c1ccc(N)cc1,inactive
3,NC(=S)c1ccc[n+]([C@@H]2O[C@@H](COP(=O)([O-])OP(=O)(O)OC[C@H]3O[C@@H](n4cnc5c(N)ncnc54)[C@H](OP(=O)(O)O)C3O)C(O)C2O)c1 (stereo partly drawn),inactive
4,CCN1CCC[C@H]1CNC(=O)c1cc(S(N)(=O)=O)ccc1OC,inactive
5,C[C@@H](O)[C@H]1C(=O)N2C(C(=O)O)=C(S[C@@H]3CN[C@H](C(=O)N(C)C)C3)[C@H](C)[C@H]12,inactive
6,COC(=O)[C@@H]1[C@H]2C[C@H]3c4[nH]c5ccccc5c4CCN3C[C@@H]2CC[C@@H]1O,inactive
7,CC1=C(/C=C/C(C)=C/C=C/C(C)=C/C(=O)Nc2ccc(O)cc2)C(C)(C)CCC1,inactive
8,CCCNC(=O)NS(=O)(=O)c1ccc(Cl)cc1,inactive
9,CC(=O)O[C@]1(C(C)=O)CC[C@H]2[C@@H]3C=C(Cl)C4=CC(=O)[C@@H]5C[C@@H]5[C@]4(C)[C@H]3CC[C@@]21C,inactive
10,O=C1NC(=O)C(c2ccccc2)(c2ccccc2)N1,inactive
11,CC/C(=C(\c1ccccc1)c1ccc(OCCN(C)C)cc1)c1ccccc1,inactive
12,O=C(O)CCC(C(=O)O)N1C(=O)c2ccccc2C1=O (stereo not drawn),inactive
13,CCN(CC)CCOC(=O)c1ccc(N)cc1,inactive
14,COc1ccccc1N1CCN(CCCNc2cc(=O)n(C)c(=O)n2C)CC1,inactive
15,CC[C@]1(O)C[C@@H]2CN(CCc3c([nH]c4ccccc34)[C@@](C(=O)OC)(c3cc4c(cc3OC)N(C)[C@H]3[C@@](O)(C(=O)OC)[C@H](OC(C)=O)[C@]5(CC)C=CCN6CC[C@]43[C@@H]65)C2)C1,inactive
16,CC(C)(C)c1ccc(C(O)CCCN2CCC(C(O)(c3ccccc3)c3ccccc3)CC2)cc1 (stereo not drawn),inactive
17,O=C1NCC2(CCN(CCc3ccccc3)CC2)O1,inactive
18,O=C(O)Cc1cccc2ccccc12,inactive
19,OC[C@@H](O)[C@H](O)[C@H](O)[C@@H](O)CO,inactive
20,Cc1cccc(C)c1OCC(C)N (stereo not drawn),inactive
21,Nc1nc(Cl)nc2c1ncn2[C@@H]1O[C@H](COP(=O)(O)OP(=O)(O)OP(=O)(O)O)C(O)[C@H]1O (stereo partly drawn),inactive
22,NCCS,inactive
23,CC(=O)c1ccc(S(=O)(=O)NC(=O)NC2CCCCC2)cc1,inactive
24,O=C(O)c1cc(-c2ccccc2)nc2ccccc12,inactive
25,C[N+](C)(C)CCCCCC[N+](C)(C)C,inactive
26,CC(=O)CCCCn1c(=O)c2c(ncn2C)n(C)c1=O,inactive

# Experiment: qHTS assay for measurement of the activity of small molecule inhibitors on Zika virus induced Caspase-3 activity in human astrocytoma cells (AID 1224859)
# Settings: SNB-19 ZIKV-induced caspase-3/7, luminescence, 6 h; series mostly up to 45.7 µM
# Summary of the method: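 Human SNB-19 astrocytoma cells in RPMI 1640 with 10% FBS receive compound one hour ahead of Zika virus at 2 FFU/cell. After 6 h infection, caspase-3/7 activity is detected by Caspase-Glo luminescence.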
row,Structure (SMILES),Potency
1,O=C(O)CCc1nc(-c2ccccc2)c(-c2ccccc2)o1,inactive
2,O=C1c2c(O)cc(O)cc2O[C@H](c2cc(O)c(O)c(O)c2)[C@H]1O,inactive
3,CCN(CC)CCNC(=O)c1ccc(N)cc1,inactive
4,Clc1ccc(Cn2c(CN3CCCC3)nc3ccccc32)cc1,inactive
5,C[C@@H](O)[C@H]1C(=O)N2C(C(=O)O)=C(S[C@@H]3CN[C@H](C(=O)N(C)C)C3)[C@H](C)[C@H]12,inactive
6,COC(=O)[C@@H]1[C@H]2C[C@H]3c4[nH]c5ccccc5c4CCN3C[C@@H]2CC[C@@H]1O,inactive
7,NC(N)=Nc1nc(CSCC/C(N)=N/S(N)(=O)=O)cs1,inactive
8,CCN(CC)C(=O)c1ccc(O)c(OC)c1,inactive
9,CC1=C(/C=C/C(C)=C/C=C/C(C)=C/C(=O)Nc2ccc(O)cc2)C(C)(C)CCC1,inactive
10,CCCNC(=O)NS(=O)(=O)c1ccc(Cl)cc1,inactive
11,CC(=O)O[C@]1(C(C)=O)CC[C@H]2[C@@H]3C=C(Cl)C4=CC(=O)[C@@H]5C[C@@H]5[C@]4(C)[C@H]3CC[C@@]21C,inactive
12,CC/C(=C(\c1ccccc1)c1ccc(OCCN(C)C)cc1)c1ccccc1,inactive
13,CN(C)CCC(c1ccccc1)c1ccccn1 (stereo not drawn),inactive
14,CCN(CC)CCOC(=O)c1ccc(N)cc1,inactive
15,COc1ccccc1N1CCN(CCCNc2cc(=O)n(C)c(=O)n2C)CC1,inactive
16,CC[C@]1(O)C[C@@H]2CN(CCc3c([nH]c4ccccc34)[C@@](C(=O)OC)(c3cc4c(cc3OC)N(C)[C@H]3[C@@](O)(C(=O)OC)[C@H](OC(C)=O)[C@]5(CC)C=CCN6CC[C@]43[C@@H]65)C2)C1,inactive
17,CC(C)(C)c1ccc(C(O)CCCN2CCC(C(O)(c3ccccc3)c3ccccc3)CC2)cc1 (stereo not drawn),inactive
18,O=c1cc(CN2CCOCC2)occ1OCCCCCSc1ccnc2cc(C(F)(F)F)ccc12,inactive
19,O=C1NCC2(CCN(CCc3ccccc3)CC2)O1,inactive
20,O=C(O)Cc1cccc2ccccc12,inactive
21,OC[C@@H](O)[C@H](O)[C@H](O)[C@@H](O)CO,inactive
22,Cc1cccc(C)c1OCC(C)N (stereo not drawn),inactive
23,NCCS,inactive
24,CC(=O)c1ccc(S(=O)(=O)NC(=O)NC2CCCCC2)cc1,inactive
25,CC(C)NCC(O)COc1cccc2[nH]ccc12 (stereo not drawn),inactive
26,O=C(O)c1cc(-c2ccccc2)nc2ccccc12,inactive
27,CC(=O)N[C@@H](CS)C(=O)O,inactive

# From PubChem BioAssay (NCATS)
